Laboratory results reported in the supplement of paper PMC6522484.
± gives the standard deviation of the averaged measurements.

Key:
DLD1 [1] = assay: cell viability (CellTiter-Glo) relative to plate median (fraction of plate median); higher = more viable cells; conditions: 5 µM; treatment time 24 h; reporter: 7TFP
Summary of the method: (§1)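 Colorectal cancer cell lines stably carrying lentiviral TCF/Wnt firefly luciferase reporters (7TFP or TCF4/Wnt) were plated in 384-well plates and, 24 h later, given library compounds at a final 5 µM for 24 h. Firefly luciferase or CellTiterGlo luminescence was read on parallel plates with a Tecan F500 reader. Each well's signal was normalised to the plate median in webcellHTS2 (additive, without log transformation). Values are the mean of two independent replicates.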

HCT116 = assay: as above; conditions: 5 µM; treatment time 24 h; reporter: TCF4/Wnt
Summary of the method: as §1

SW480 [2] = assay: as above; conditions: 5 µM; treatment time 24 h; reporter: 7TFP
Summary of the method: as §1

DLD1 [3] = assay: TCF/Wnt firefly luciferase reporter signal relative to plate median (fraction of plate median); higher = higher Wnt reporter signal; conditions: 5 µM; treatment time 24 h; reporter: 7TFP
Summary of the method: as §1

SW480 [4] = assay: as above; conditions: 5 µM; treatment time 24 h; reporter: 7TFP
Summary of the method: as §1

SMILES	cell viability (DLD1 [1])	cell viability (HCT116)	cell viability (SW480 [2])	TCF/Wnt firefly luciferase reporter signal (DLD1 [3])	TCF/Wnt firefly luciferase reporter signal (SW480 [4])
O=c1c(O)c(-c2ccc(O)c(O)c2)oc2c(O)c(O)cc(O)c12	0.905 ± 0.12	1.1 ± 0.085	0.9465 ± 0.00071	0.9395 ± 0.0035	0.916 ± 0.033
COC(=O)C1=CCCN(C)C1	0.991 ± 0.13	1.07 ± 0.042	1.1 ± 0.099	1.07 ± 0.11	1.05 ± 0.064
C[C@H]1O[C@@H](O[C@H]2[C@@H](O)C[C@H](O[C@H]3[C@@H](O)C[C@H](O[C@H]4CC[C@@]5(C)[C@H](CC[C@@H]6[C@@H]5CC[C@]5(C)[C@@H](C7=CC(=O)OC7)[C@@H](O)C[C@]65O)C4)O[C@@H]3C)O[C@@H]2C)C[C@H](O)[C@@H]1O	0.632 ± 0.13	0.649 ± 0.21	0.765 ± 0.11	0.611 ± 0.61	0.685 ± 0.25
COc1c2c(c(CC=C(C)C)c3oc(=O)c(-c4ccc(O)cc4)c(O)c13)OC(C)(C)C=C2	0.9495 ± 0.0021	0.985 ± 0.064	1.01 ± 0.035	0.969 ± 0.016	0.985 ± 0.012
Cc1cc(O)cc2oc(=O)c3c(O)cc(O)cc3c12 [Alternariol]	0.914 ± 0.017	0.919 ± 0.013	1.01 ± 0.03	0.861 ± 0.12	0.992 ± 0.097
NCC(CC(=O)O)c1ccc(Cl)cc1 (stereo not given)	0.998 ± 0.088	0.9975 ± 0.0035	1.03 ± 0.028	0.897 ± 0.1	1.02 ± 0.12
O=c1cccc2n1C[C@@H]1CNC[C@H]2C1	0.978 ± 0.045	0.981 ± 0.015	1.005 ± 0.0071	0.84 ± 0.15	0.907 ± 0.044
C=CCSSCC=C	1.055 ± 0.0071	1.045 ± 0.0071	1.05 ± 0.078	1.1 ± 0.085	0.95 ± 0.13
OC1CCCCC1N1CCC(c2ccccc2)CC1 (stereo not given)	0.98 ± 0.0042	0.922 ± 0.069	1.04 ± 0.021	0.867 ± 0.1	0.92 ± 0.022
Cc1cc2c(C(C)C)c(O)c(O)c(C=O)c2c(O)c1-c1c(C)cc2c(C(C)C)c(O)c(O)c(C=O)c2c1O	0.974 ± 0.037	0.969 ± 0.044	0.976 ± 0.03	0.966 ± 0.048	1.04 ± 0.11
CCC(C)C(=O)O[C@@H]1C[C@@]2(C)[C@H](c3ccoc3)OC(=O)CC23OC2(C)O[C@]14[C@]1(C)[C@@H](CC(=O)OC)C5(C)CC1(O)[C@](O)(C5OC(=O)C1(C)OC1C)[C@@H](OC(C)=O)[C@]34O2 (stereo not given in full)	0.972 ± 0.027	0.961 ± 0.11	1 ± 0.013	1.04 ± 0.014	0.928 ± 0.19
Oc1ccc(Cl)cc1	1.06 ± 0.064	0.892 ± 0.025	0.961 ± 0.04	1.03 ± 0.042	1.115 ± 0.0071
C[C@H](N)[C@H](O)c1ccc(O)c(O)c1	0.971 ± 0.042	1.05 ± 0.057	1.09 ± 0.17	1.004 ± 0.0085	0.9685 ± 0.0078
C/C=C(/C)C(=O)O[C@H]1CC[C@@]2(C)[C@@H]3CC[C@H]4[C@]5(O)C[C@H](O)[C@@]6(O)[C@@H](CN7C[C@@H](C)CC[C@H]7[C@@]6(C)O)[C@]5(O)C[C@]42O[C@]13O	0.9805 ± 0.0064	0.892 ± 0.06	1.04 ± 0.064	1.16 ± 0.064	1.185 ± 0.0071
C#C[C@]1(O)CC[C@H]2[C@@H]3CCC4=CC(=O)CC[C@]4(C)[C@H]3CC[C@@]21C	1.02 ± 0.042	1.06 ± 0.021	0.962 ± 0.048	1.05 ± 0.064	1.05 ± 0.076
CN1[C@@H]2C[C@@H](OC(=O)[C@H](CO)c3ccccc3)C[C@H]1[C@@H]1O[C@@H]12	1.04 ± 0.042	1.07 ± 0.042	0.99 ± 0.0099	1.02 ± 0.1	1.035 ± 0.0071
COc1cc2c(cc1-c1cc3cc4ccoc4cc3oc1=O)OCO2	0.964 ± 0.03	0.949 ± 0.054	0.93 ± 0.059	0.973 ± 0.017	0.9445 ± 0.0021
C/C=C(/C)C(=O)O[C@H]1CC[C@@]2(C)[C@@H]3CC[C@H]4[C@]5(O)C[C@H](O)[C@@]6(O)[C@@H](CN7C[C@@H](C)CC[C@H]7[C@@]6(C)O)[C@]5(O)C[C@@]42O[C@]13O	0.994 ± 0.037	0.995 ± 0.021	0.946 ± 0.017	0.952 ± 0.036	0.9235 ± 0.0078
C=CCC1(C(C)CCC)C(=O)NC(=S)NC1=O (stereo not given)	1.03 ± 0.076	1.18 ± 0.23	0.951 ± 0.0028	1.02 ± 0.035	0.794 ± 0.011
CC(=O)NC1CCSC1=O (stereo not given)	1.03 ± 0.055	1.01 ± 0.019	1.03 ± 0.028	1.02 ± 0.12	0.902 ± 0.12
COS(C)(=O)=O	1.07 ± 0.071	0.901 ± 0.021	1.015 ± 0.0071	0.98 ± 0.14	0.958 ± 0.074
COc1cc2c(cc1OC)[C@@H]1C(=O)c3ccc4oc(C(C)C)cc4c3O[C@@H]1CO2	0.923 ± 0.052	0.875 ± 0.14	0.75 ± 0.021	0.974 ± 0.028	0.749 ± 0.052
COC(=O)[C@H]1O[C@@H]2C[C@H]3O[C@@H](n4cnc5c(N)ncnc54)[C@H](OC)[C@H]3O[C@@]2(O)[C@@H](O)[C@@H]1O [Herbicidin B]	0.988 ± 0.032	1.04 ± 0.081	1.05 ± 0.021	0.857 ± 0.061	0.945 ± 0.051
Cc1c(O)c(O)cc2c1CC=C1[C@@]2(C)CC[C@@]2(C)[C@@H]3C[C@](C)(C(=O)O)CC[C@]3(C)CC[C@]12C	0.88 ± 0.082	0.981 ± 0.069	1.03 ± 0.045	0.863 ± 0.073	0.846 ± 0.079
O=c1[nH]c2ccccc2n1CCCN1CCC(n2c(=O)[nH]c3cc(Cl)ccc32)CC1 [Domperidone]	0.898 ± 0.1	0.83 ± 0.042	0.94 ± 0.063	0.997 ± 0.09	0.814 ± 0.071
CCOC(=O)C1C(C=C(C)C)C1(C)C (stereo not given)	0.913 ± 0.11	0.961 ± 0.038	0.932 ± 0.05	0.906 ± 0.064	1.02 ± 0.035
C[C@]12CCC(=O)C[C@@H]1CC[C@@H]1[C@@H]2CC[C@]2(C)C(=O)CC[C@@H]12 [5alpha-ANDROSTAN-3,17-DIONE]	0.895 ± 0.095	1.07	0.959 ± 0.052	0.959 ± 0.086	0.9525 ± 0.005
CC[C@@]1(O)C(=O)OCc2c1cc1n(c2=O)Cc2cc3ccccc3nc2-1	0.91 ± 0.094	0.292 ± 0.067	0.925 ± 0.041	1.01 ± 0.12	0.911 ± 0.016
